PubChem BioAssay (NCI)
Compounds without any hit were thinned out: in the full panel of roughly 79,000, 15% have a hit. Active and inactive are the calls of the source. No stated cut-off is given here; in the data, active means growth inhibition above about 70%; inactive means the rest.

Experiments:
[1] = NCI Yeast Anticancer Drug Screen. Data for the rad52 strain (AID 147);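 further: 0% = growth of vehicle-treated control cultures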; details: S. cerevisiae rad52 mutant growth inhibition, hits give high values
Outline: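 Screen used a yeast mutant impaired in DNA repair. After compound exposure, growth was measured. Values reflect inhibition compared with vehicle-treated cells.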

[2] = NCI Yeast Anticancer Drug Screen. Data for the wt1 strain (AID 149);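 further: 0% = growth of vehicle-treated wt1 cultures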; details: S. cerevisiae wt1 strain (SPY 50644) growth inhibition, hits give high values
Outline: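 Compounds are added to wt1 yeast cultures. Growth is then measured. Inhibition is expressed relative to vehicle-treated controls.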

[3] = NCI Yeast Anticancer Drug Screen. Data for the rad50EPP+ strain (AID 151);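 further: 0% = growth of vehicle-treated control cultures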; details: S. cerevisiae rad50 mutant strain, hits give high values
Outline: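 Exposing the rad50EPP+ strain to each compound, growth was compared with vehicle-only cultures to give inhibition.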

[4] = NCI Yeast Anticancer Drug Screen. Data for the rad50 strain (AID 155);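 further: 0% = growth of vehicle-only cultures of the same strain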; details: S. cerevisiae rad50 strain growth inhibition, hits give high values
Outline: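 Inhibition values express reduced yeast growth in compound-treated cultures relative to vehicle-treated controls.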

[5] = NCI Yeast Anticancer Drug Screen. Data for the mec2-1 strain (AID 157); details: S. cerevisiae mec2-1 strain, hits give high values
Outline: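 Readout is yeast growth inhibition, normalised to vehicle-treated controls, in the mec2-1 strain exposed to compound.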

[6] = NCI Yeast Anticancer Drug Screen. Data for the rad14 strain (AID 159);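 further: 0% = growth of vehicle-treated control cultures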; details: S. cerevisiae rad14 strain growth inhibition, hits give high values
Outline: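 A mutant yeast strain defective in DNA damage repair is treated with compound; inhibition of its growth is scored against untreated, vehicle-exposed cultures.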

[7] = NCI Yeast Anticancer Drug Screen. Data for the sgs1 mgt1 strain (AID 161);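 further: 0% = growth of cultures given vehicle only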; details: S. cerevisiae sgs1 mgt1 strain, hits give high values
Outline: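 Yeast cells carrying a defined DNA-repair defect were exposed to test compounds. Growth inhibition was measured relative to vehicle-treated controls.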

[8] = NCI Yeast Anticancer Drug Screen. Data for the CLN2oe strain (AID 163);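 further: 0% = growth of vehicle-only control cultures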; details: S. cerevisiae CLN2oe strain, hits give high values
Outline: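 Values reflect how much compound exposure reduced yeast growth, referenced to vehicle-exposed cells. Assay organism is a strain with a defined genetic change affecting cell-cycle control.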

[9] = NCI Yeast Anticancer Drug Screen. Data for the cln2 rad14 strain (AID 165);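 further: 0% = growth equal to vehicle treated cultures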; details: S. cerevisiae cln2 rad14 strain, hits give high values
Outline: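 Relative to vehicle controls, growth inhibition of compound-treated cln2 rad14 yeast was recorded.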

[10] = NCI Yeast Anticancer Drug Screen. Data for the bub3 strain (AID 167); details: S. cerevisiae bub3 mutant strain, hits give high values
Outline: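 Steps: expose the mutant yeast strain to compound; grow alongside vehicle-treated cultures; measure growth; express inhibition against the vehicle cultures.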

[11] = NCI Yeast Anticancer Drug Screen. Data for the wt2 strain (AID 169);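 further: 0% = growth of vehicle-treated yeast cultures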; details: S. cerevisiae wt2 strain growth inhibition, hits give high values
Outline: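 Values express reduction in yeast growth under compound treatment, referenced to vehicle-treated cells.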

[12] = NCI Yeast Anticancer Drug Screen. Data for the mlh1 strain (AID 171);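 further: 0% = growth of vehicle-treated control cultures of the same strain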; details: S. cerevisiae mlh1 strain growth inhibition, hits give high values
Outline: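 Steps: expose the defined-mutant yeast strain to compound; expose a parallel culture to vehicle; measure growth; express compound effect as inhibition relative to the vehicle culture.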

[13] = NCI Yeast Anticancer Drug Screen. Data for the sgs1 strain (AID 173);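 further: 0% = growth of vehicle-only control cultures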; details: S. cerevisiae sgs1 mutant, hits give high values
Outline: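 Treat defined-mutant yeast with compound; measure growth; calculate inhibition relative to vehicle-treated cells.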

[14] = NCI Yeast Anticancer Drug Screen. Data for the mlh1 rad18 strain (AID 175); details: S. cerevisiae mlh1 rad18 strain growth inhibition, hits give high values
Outline: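 Test agents were incubated with a yeast strain of defined genotype (DNA damage repair defect). Inhibition of growth was derived by comparison with vehicle-exposed cultures.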

[15] = NCI Yeast Anticancer Drug Screen. Data for the rad18 strain (AID 177); details: S. cerevisiae rad18 mutant growth inhibition, hits give high values
Outline: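 A genetically defined yeast mutant impaired in DNA damage repair was treated with test compounds, then its growth was measured against cultures receiving vehicle alone.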

[16] = at 5.0 µM (retest, dose inferred, filed as 0.5)
[17] = at 50.0 µM (retest, dose inferred, filed as 5.0)

Measured: growth inhibition

CCC(c1ccc(O)cc1)C(CC)c1ccc(OCCN)cc1 (stereo unspecified)
inactive: [1]; at 1.2 µM -5% | [1]; at 3.7 µM 0% | [1]; at 11.0 µM 0% | [1]; at 33.0 µM 11% | [2]; at 1.2 µM -4% | [2]; at 3.7 µM -4% | [2]; at 11.0 µM -8% | [2]; at 33.0 µM -8% | [2]; at 100.0 µM 27% | [3]; at 1.2 µM -3% | [3]; at 3.7 µM 1% | [3]; at 11.0 µM 12% | [3]; at 33.0 µM 1% | [3]; at 100.0 µM 10% | [4]; at 1.2 µM 0% | [4]; at 3.7 µM -1% | [4]; [16] 18% | [4]; at 11.0 µM 3% | [4]; at 33.0 µM 27% | [4]; [17] 69% | [4]; at 50.0 µM 27.9% | [5]; at 1.2 µM -3% | [5]; at 3.7 µM -3% | [5]; [16] -4% | [5]; at 11.0 µM -7% | [5]; at 33.0 µM -4% | [5]; [17] 8% | [5]; at 50.0 µM 6.25% | [5]; at 100.0 µM 64% | [6]; at 1.2 µM -3% | [6]; at 3.7 µM 1% | [6]; at 11.0 µM 3% | [6]; at 33.0 µM 17% | [7]; [16] 0% | [7]; at 50.0 µM 60.1% | [8]; at 1.2 µM -1% | [8]; at 3.7 µM -4% | [8]; at 11.0 µM 5% | [8]; at 33.0 µM 19% | [9]; [16] -2% | [9]; [17] 25% | [9]; at 50.0 µM -1.25% | [10]; at 1.2 µM -2% | [10]; at 3.7 µM -3% | [10]; [16] -19% | [10]; at 11.0 µM -7% | [10]; at 33.0 µM -1% | [10]; [17] 62% | [10]; at 50.0 µM 45.1% | [11]; at 1.2 µM -2% | [11]; at 3.7 µM -9% | [11]; at 11.0 µM 6% | [11]; at 33.0 µM 8% | [12]; at 1.2 µM -3% | [12]; at 3.7 µM -4% | [12]; at 11.0 µM -5% | [12]; at 33.0 µM 12% | [13]; at 1.2 µM -23% | [13]; at 3.7 µM -46% | [13]; at 11.0 µM -18% | [13]; at 33.0 µM 15% | [14]; [16] 12% | [14]; at 50.0 µM 14.6%
active: [1]; at 100.0 µM 88% | [4]; at 100.0 µM 88% | [6]; at 100.0 µM 98% | [7]; [17] 76% | [8]; at 100.0 µM 83% | [10]; at 100.0 µM 72% | [11]; at 100.0 µM 92% | [12]; at 100.0 µM 91% | [13]; at 100.0 µM 94% | [14]; [17] 87%

CC(=O)Oc1ccc(C(=O)c2ccccc2)c(O)c1
active: [1]; at 100.0 µM 96% | [2]; at 100.0 µM 96% | [3]; at 100.0 µM 85% | [4]; [17] 95% | [4]; at 50.0 µM 70.2% | [4]; at 100.0 µM 96% | [5]; [17] 99% | [5]; at 100.0 µM 96% | [6]; at 100.0 µM 92% | [7]; [17] 88% | [7]; at 50.0 µM 74.5% | [8]; at 100.0 µM 96% | [9]; [17] 82% | [10]; [17] 88% | [10]; at 50.0 µM 74% | [10]; at 100.0 µM 95% | [11]; at 100.0 µM 94% | [12]; at 100.0 µM 96% | [13]; at 100.0 µM 96% | [14]; [17] 98% | [15]; at 100.0 µM 97%
inactive: [1]; at 1.2 µM -7% | [1]; at 3.7 µM -10% | [1]; at 11.0 µM 2% | [1]; at 33.0 µM 28% | [2]; at 1.2 µM -2% | [2]; at 3.7 µM -1% | [2]; at 11.0 µM -4% | [2]; at 33.0 µM 10% | [3]; at 1.2 µM 14% | [3]; at 3.7 µM 20% | [3]; at 11.0 µM 19% | [3]; at 33.0 µM 47% | [4]; at 1.2 µM -4% | [4]; at 3.7 µM 1% | [4]; [16] 60% | [4]; at 11.0 µM -2% | [4]; at 33.0 µM 32% | [5]; at 1.2 µM -31% | [5]; at 3.7 µM -5% | [5]; [16] 64% | [5]; at 11.0 µM 2% | [5]; at 33.0 µM 26% | [5]; at 50.0 µM 50% | [6]; at 1.2 µM -24% | [6]; at 3.7 µM -20% | [6]; at 11.0 µM -19% | [6]; at 33.0 µM 21% | [7]; [16] -18% | [8]; at 1.2 µM -7% | [8]; at 3.7 µM -9% | [8]; at 11.0 µM -10% | [8]; at 33.0 µM 12% | [9]; [16] 27% | [9]; at 50.0 µM 58.9% | [10]; at 1.2 µM -36% | [10]; at 3.7 µM -38% | [10]; [16] 5% | [10]; at 11.0 µM -58% | [10]; at 33.0 µM -25% | [11]; at 1.2 µM -3% | [11]; at 3.7 µM 7% | [11]; at 11.0 µM 7% | [11]; at 33.0 µM 21% | [12]; at 1.2 µM -2% | [12]; at 3.7 µM -1% | [12]; at 11.0 µM 0% | [12]; at 33.0 µM 36% | [13]; at 1.2 µM 6% | [13]; at 3.7 µM 10% | [13]; at 11.0 µM 13% | [13]; at 33.0 µM 46% | [14]; [16] 50% | [14]; at 50.0 µM 61.8% | [15]; at 1.2 µM 0% | [15]; at 3.7 µM 13% | [15]; at 11.0 µM 17% | [15]; at 33.0 µM 39%
